assay: small molecules captured by biotinylated probe aFST – biochemical, small-molecule microarray, fluorescence 635/667, stem cell growth factor project, primary screen (AID 1086); conditions: higher = more signal;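 further: score merges 667 nm fluorescence with signal-to-noise of each printed compound spot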

Structure (SMILES) | composite z-score
C=CC(=C)[C@H]1Oc2ccccc2S(=O)(=O)N2CCC[C@@H]12 | 0.303
C=C[C@@H](COC(=O)OC(C)(C)C)N(Cc1ccc(OC)cc1)S(=O)(=O)c1ccc(Br)cc1 | 0.481
COCC(=C=CC[C@@H](O)c1cccc(OCCO)c1)C[C@@H](O)c1ccccn1 | -0.27
O=C(CS)NCCCCCCNC(=O)[C@@H]1C[C@@H]2C(=O)NCC(=O)N2[C@@H]1c1cccc(OCCO)c1 | -0.528
C=C(CC1([C@@H](NP(=O)(c2ccccc2)c2ccccc2)[C@H]2C[C@@H]2CCCC)CC1)c1ccccc1 | 1.07
COC(=O)[C@@]1(Cc2ccc(F)cc2)[C@H]2c3cc(C(=O)N(C)C)n(Cc4cc(F)c(F)c(F)c4)c3C[C@H]2CN1C(=O)c1ccccc1 | 1.88
CN(C)CCCC[C@@H]1NC(=O)[C@H]2C[C@@H](C(=O)NCCCCCCN)[C@@H](c3ccc(O)cc3)N2C1=O | 1.52
CN(C)CCCCCCNC(=O)[C@H]1C[C@H]2C(=O)N[C@@H](CCCCN)C(=O)N2[C@H]1c1cccc(OCCO)c1 | 3.58
CC(C)=CCCC(C)=CC(O)C1C=CC2C(=O)N(C)C(=O)C2N1Nc1ccccc1 (configuration not stated) | 1.24
CCS[C@H]1[C@@H](C(=O)O)[C@H](c2ccc(C)cc2)N(S(=O)(=O)c2ccc(C)cc2)[C@@H]1CC | 1.56
CCC(CC)C(O)C1C=CC2C(=O)NC(=O)C2N1Nc1ccc(Cl)cc1Cl (configuration not stated) | 0.812
COC(=O)[C@@]1(Cc2ccc(F)cc2)[C@H]2c3cc(C(=O)N(C)C)n(Cc4ccccc4)c3C[C@H]2CN1C(=O)c1ccccc1 | 1.35

Reference: PubChem BioAssay
